Among the data in PubChem BioAssay AID588676 (Johns Hopkins Ion Channel Center, 2011) are B-score values, retold here.

SMILES strings stand for the structures. Out of some 310,000 compounds screened, about 3,900 (1.3%) were called active.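 The calls were made as follows: active = calcium-response B-score plate-corrected more than 3 library SD below zero, starting fluorescence within 5 deviations, no agonist response on first addition; inactive = the rest.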 What follows is part of a selection rich in actives, with near analogues and random picks from the rest.

The target of the assay is Mas-related G-protein coupled receptor member X1 (Homo sapiens) (UniProt Q96LB2). Kind of assay: antagonists of human MrgX1 receptor, primary screen, HEK293 cells, Fluo-4 calcium flux (AID 588676).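 As to B-score: peak minus trough fluorescence over baseline after final BAM8-22 challenge near maximal dose.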 The conditions noted are these: Fluo-4, BAM8-22 antagonism, at 10 µM; hits give low values. A general note: Calcium flux is commonly read through the fluorescence of an indicator in the cells.
Mas-related G-protein coupled receptor member X1 (Homo sapiens), sequence (Q96LB2 whole entry, looked up): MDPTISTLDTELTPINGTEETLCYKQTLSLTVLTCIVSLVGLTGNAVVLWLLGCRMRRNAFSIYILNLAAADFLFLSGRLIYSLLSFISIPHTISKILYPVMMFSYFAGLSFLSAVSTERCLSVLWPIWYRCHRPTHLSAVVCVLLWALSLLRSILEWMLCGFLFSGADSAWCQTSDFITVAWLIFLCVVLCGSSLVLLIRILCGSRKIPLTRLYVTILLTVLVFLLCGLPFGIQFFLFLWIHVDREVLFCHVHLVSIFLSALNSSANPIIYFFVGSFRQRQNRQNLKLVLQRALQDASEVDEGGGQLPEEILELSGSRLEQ
`COCCOC(=O)C1=C(C)NC(=O)NC1c1cc2c(cc1Br)OCO2` (stereo not drawn): the B-score result is “inactive”.
Take `CCCCOC(=O)CNc1nnc(SCC(=O)OCC)[nH]c1=O`: the B-score is -10.5 (active).
In the case of `CCOC(=O)c1c(NC(=O)C(C)Sc2c[nH]c3ccccc23)sc2c1CCC2` (stereo not drawn), the B-score result was “inactive”.
Consider `Cc1occc1C(=O)NC1CCCN(Cc2ccc(CC(C)C)cc2)C1` (stereo not drawn), for which the B-score result is “inactive”.
To `O=C(CN(C(=O)c1csnn1)c1cccc(F)c1)NCc1ccc(F)cc1` belongs “inactive”; to `Cc1ccccc1NC(=O)C(C)c1ccc(-c2ccccc2)c(F)c1` (stereo not drawn), “inactive”; to `CCCCCc1nnc(NC(=O)c2ccc(=O)n(C)n2)s1`, “inactive”.
In the case of `O=c1c2cc(Br)ccc2nc(-c2cccc(Cl)c2)n1O` it was “inactive”.
In the case of `CCOC(=O)C1CCN(C(=O)CN2C(=O)c3cccnc3Oc3ccc(C)cc32)CC1` it was “inactive”.
On to `Cc1ccc(CNC(=O)C2CC(=O)N(C3CCCCCCC3)C2)cc1` (stereo not drawn), for which the B-score result is “inactive”.
In the case of `Cc1ccccc1N1CCN(S(=O)(=O)c2ccc3ccccc3c2)CC1` it was “inactive”; in that of `O=C(NCc1ccccn1)c1ccc2nc(-c3ccco3)c(-c3ccco3)nc2c1`, “inactive”.
For the molecule `Cc1ccc(S(=O)(=O)Nc2nc3ccccc3s2)cc1[N+](=O)[O-]`, the B-score result was “inactive”.
In the case of `O=C(NCCN1CCOCC1)c1ccc(/C=C2\Sc3ccccc3N(Cc3ccc(F)cc3)C2=O)cc1` it was “inactive”; in that of `COc1cc(N)c(Cl)cc1C(=O)OCC(=O)c1ccc2c(c1)NC(=O)CO2`, “inactive”; in that of `CC1(C(=O)NNC(=S)NCC2CCCO2)CC1(Cl)Cl` (stereo not drawn), -5.39 (active).
In the case of `COc1ccc(/C=N/NC(=O)C2CC2)c(OC)c1OC` it was “inactive”.
As to `CCC(=O)NC(Nc1nc2ccc(C)cc2s1)(C(=O)OC)C(F)(F)F` (stereo not drawn), the B-score entry is “inactive”.
To `O=C(CN1CCN(c2ccccn2)CC1)NCc1cccs1` belongs “inactive”; to `O=C(Nc1cccc(-c2nc3ccccc3[nH]2)c1)c1ccc(C(=O)Nc2cccc(-c3nc4ccccc4[nH]3)c2)cc1`, “inactive”.
To `COCc1nnc(NC(=O)c2ccc3c(c2)OCO3)s1` belongs -5.8 (active).
With `Cc1cccc(NC(=O)c2nc(S(=O)(=O)Cc3ccccc3)ncc2Cl)c1`, the B-score entry was “inactive”.
Consider `CC(C)CC(O)C1CCN(C(=O)CCc2nnc(-c3ccc4c(c3)OCO4)o2)CC1` (stereo not drawn), for which the B-score entry was “inactive”.
As to `COc1cc(CN2CCNC(=O)C2CC(=O)NCCc2ncccc2C)cc(OC)c1` (stereo not drawn), the B-score result is “inactive”.
In the case of `CC(Oc1ccc(F)cc1)C(=O)Nc1ccccc1C(=O)NC1CC1` (stereo not drawn) it was -5.83 (active).
In the case of `CCOC(=O)C1=C(O)/C(=C/c2ccc(OCC(=O)Nc3ccc(C)cc3)cc2)N=C1C` it was “inactive”.
For the molecule `O=C(NNC(=O)c1csc(-c2cccnc2)n1)Nc1ccc(Cl)cc1`, the B-score entry is “inactive”.
To `CC(NC(=O)c1ccccc1F)c1cccc2ccccc12` (stereo not drawn) belongs “inactive”; to `C#CCOCCOCCOCCNc1nc(N2CCN(C(=O)CCCCCCCCCCNC(=O)[C@H]([C@@H](C)CC)n3cc(CCCCN=C(N)N)nn3)CC2)nc(N2CCN(C(=O)CCCCCCCCCCNC(=O)[C@H](CO)n3cc(CCCSC)nn3)CC2)n1`, “inactive”; to `Cc1cc(C)n(C(=O)c2ccc(C)c(S(=O)(=O)N3CCOCC3)c2)n1`, “inactive”.
To `CN(C)c1ccc(-n2cccc2/C=C2/SC(=Nc3ccc(F)cc3)NC2=O)cc1` belongs -5.31 (active).
To `COc1ccc([N+](=O)[O-])cc1N(CC(=O)Nc1ccccc1C(=O)N1CCOCC1)S(C)(=O)=O` belongs “inactive”.
Turning to `NS(=O)(=O)c1ccccc1NC(=O)c1c(O)c2ccccc2[nH]c1=O`, the B-score result was “inactive”.
For the molecule `COc1cccc2sc(N(CCCN(C)C)C(=O)C(c3ccccc3)c3ccccc3)nc12`, the B-score was -7.14 (active).
To `C=CCSc1nsc(NC(=O)Nc2cccc(C(C)=O)c2)n1` belongs “inactive”; to `O=C(COC(=O)/C=C/c1ccc(OC(F)F)cc1)NC1CCCCC1`, “inactive”; to `Cc1cc(C(=O)NC2CCCc3c2cnn3-c2cccc(C)c2C)c(C)o1` (stereo not drawn), “inactive”.
In the case of `CCOc1ccc(-n2cnc3c(=O)[nH]c(N)nc32)cc1`, the B-score entry was “inactive”.
`Cc1c(NC(=O)CCC2CCCCC2)cc(C(=O)N2CCOCC2)cc1[N+](=O)[O-]`: the B-score result is “inactive”.
To `C1=C(N2CCOCC2)/C(=C/c2nc3ccccc3[nH]2)CC1` belongs -5.3 (active); to `CC(=O)c1cc(-c2ccccc2)n(CC(=O)NC2CCCCC2)c1C`, “inactive”.
On to `CCCOC(=O)c1c(NC(=O)c2cnn3c2NC(c2ccccc2)CC3C(F)(F)F)sc2c1CCCC2` (stereo not drawn), for which the B-score result was “inactive”.
`CCc1[nH]nc(C(=O)N2CCCC(CO)(Cc3ccc(F)cc3F)C2)c1C` (stereo not drawn): the B-score result was “inactive”.
In the case of `C=CCSc1nc(Cc2ccc(Cl)cc2)nc2ccccc12` it was -5.91 (active).
Consider `CCOC(=O)C1=C(O)/C(=C/c2cc(C)n(-c3ccccc3)c2C)N=C1C`, for which the B-score was -4.95 (active).
With `COc1ccc(S(=O)(=O)N2CCN(C(=O)NC3CCCCC3)CC2)cc1`, the B-score is -4.64 (active).
With `O=[N+]([O-])c1ccc2c(c1)C(N1CCOCC1)/C(=C/C1(O)CCCCC1)O2` (stereo not drawn), the B-score entry is “inactive”.
In the case of `CC(=O)N(C1=C(Cl)C(=O)c2ccccc2C1=O)c1ccc(C(=O)O)cc1` it was -18.7 (active).
To `Cc1ccccc1NC(=O)CCOc1ccccc1` belongs “inactive”.
To `CCc1cc2cc(OC)ccc2nc1SCC(=O)Nc1cc(OC)c(OC)cc1C(=O)O` belongs “inactive”; to `COC(=O)C1=C(C(=O)OC)C2(OC1c1ccc(Br)cc1)C(=O)c1ccccc1C2=O` (stereo not drawn), “inactive”; to `Cc1ccc(CS(=O)(=O)c2ncc(Cl)c(C(=O)Nc3nnc(C)s3)n2)cc1`, -6.02 (active).
On to `CCN(CC)c1ccc(NC(=O)CN2CCN(c3ccccn3)CC2)cc1`, for which the B-score entry is “inactive”.
To `O=C(NNC(=O)c1cccnc1)Nc1ccccc1` belongs “inactive”.
To `Cc1ccccc1NC(=O)Cn1cc(C(=O)C2CC2)c2ccccc21` belongs “inactive”; to `Cc1nn(Cc2ccccc2)c2c1C(c1ccccc1)C(C#N)=C(N)O2` (stereo not drawn), “inactive”; to `COCCCNC(=O)C1CCN(c2ccc(N3CCOCC3)nn2)CC1`, -6.39 (active).
In the case of `CCOC(=O)C(Sc1ncc(C#N)c(N)n1)C(C)C` (stereo not drawn) it was “inactive”.
Consider `O=S(=O)(ON(c1ccccc1)S(=O)(=O)c1ccccc1)c1ccccc1`, for which the B-score result is “inactive”.
Turning to `COc1ccccc1C1C(C#N)=C(N)Oc2c1c(-c1ccccc1)nn2-c1ccccc1` (stereo not drawn), the B-score result was “inactive”.
In the case of `CCOC(=O)CNC(=O)CSc1nc2cccnc2n1CC` it was -8.3 (active); in that of `CCOC(=O)C1C(=O)NC(N2CCN(c3ccccc3)CC2)=NC1c1ccco1` (stereo not drawn), “inactive”.
As to `CC(C)OCCCNC(=O)c1cc(Sc2ccc(F)cc2)nc2ccccc12`, the B-score entry was “inactive”.
In the case of `O=C(CN1CCN(c2ccccn2)CC1)NC1CCCCC1` it was -5.03 (active); in that of `Cc1ccc(NC(=O)/C(=C/c2ccc([N+](=O)[O-])cc2)NC(=O)c2ccccc2)cc1`, “inactive”; in that of `CC(C)NC(=O)NNc1c(Cl)cncc1Cl`, “inactive”.
In the case of `Nc1ccc2nc3c(=O)[nH]c(=S)[nH]c3nc2c1` it was “inactive”; in that of `Cc1nc(N=C(N)N)nc2c(C)cccc12`, “inactive”; in that of `CCOc1ccc(C)cc1S(=O)(=O)NC1CCCCCC1`, “inactive”.
On to `Cc1ccc2oc(=O)c3cnn(CC(=O)N(Cc4ccco4)C4CCCCC4)c3c2c1`, for which the B-score result is “inactive”.
For `NC(=O)c1cc(S(=O)(=O)N2CCCC2)ccc1OCc1ccc(F)cc1`, the B-score result was “inactive”.
In the case of `Cc1nc2ccccc2nc(C)c1=NOCc1ccc(Cl)cc1Cl` it was “inactive”; in that of `CCOc1ccc(NC(=O)Nc2ccc(N(C)C(C)=O)cc2)cc1`, “inactive”.
Regarding `CN1CCN(NC(=O)Nc2ccc(Br)cc2)CC1`, the B-score result is “inactive”.
In the case of `CC1=C/C(=N\OS(=O)(=O)c2ccccc2)C=CC1=O` it was -5.63 (active); in that of `CCOc1cc(C(=O)Nc2ncccn2)cc(OCC)c1OCC`, “inactive”; in that of `COc1ccc(/C=N/NC(=O)c2cc(-c3cccc(C)c3)nc3ccccc23)cc1O`, “inactive”.
For `CNC(=O)c1cccc2nc3ccccc3nc12`, the B-score entry was “inactive”.
Regarding `CN(C)c1cccc(C(=O)N2CCC(n3nccc3NC(=O)C3CCOC3)CC2)c1` (stereo not drawn), the B-score result is “inactive”.
Consider `O=C1CCC(C(=O)N2CCN(c3ccccc3Cl)CC2)CN1CC1CCCCC1` (stereo not drawn), for which the B-score result is “inactive”.
Take `CC(=O)Nc1cccc(Oc2cc(C#N)c(C#N)cc2N2CCOCC2)c1`: the B-score entry is “inactive”.
Consider `Cc1ccc2oc(=O)c3cnn(CC(=O)N4CCCCCC4)c3c2c1`, for which the B-score result was “inactive”.
In the case of `FC(F)Oc1ccc(NC(=S)NCc2ccco2)cc1Cl` it was -4.6 (active); in that of `COc1ccc(CCNC(=O)C2CC3Cn4c(nc5cc(C)c(C)cc54)C3N2C)cc1` (stereo not drawn), “inactive”.
To `CCOC(=O)[C@H]1CCC[C@@H](NS(=O)(=O)c2ccc(NC(C)=O)cc2)C1` belongs “inactive”; to `Cc1cc(C)c(C#N)c(Nc2cccc(Br)c2)n1`, “inactive”; to `CC1(C)Cc2cccc(OCC(N)=O)c2O1`, “inactive”.
To `COc1cc2c(cc1O)C(SC)=NC(C)(C)C2` belongs -5.85 (active); to `CCOc1ccc(CN2CCN(Cc3ccc4cc(F)ccc4n3)CC2CCO)cc1` (stereo not drawn), “inactive”; to `NS(=O)(=O)c1cc(C(=O)OCC(=O)NNC(=O)c2ccccc2)ccc1Cl`, “inactive”.
Turning to `COc1cc(N2CCCC2)c(OC)cc1/C=C(/C#N)c1cccc(Br)c1`, the B-score was -7.19 (active).
In the case of `COc1ccc(NC(=O)c2sc3nc(C)nc(N4CCN(c5ccccn5)CC4)c3c2C)c(OC)c1` it was “inactive”.
In the case of `CCN(C(=O)CSc1nc2ccccc2n1CC)C1CCS(=O)(=O)C1` (stereo not drawn) it was “inactive”; in that of `COc1cccc(-c2cc(C(=O)N/N=C/c3ccc(OC)c(COC(C)=O)c3)c3ccccc3n2)c1`, -7.49 (active).
With `O=C(C1CCN(Cc2ccc(Cl)cc2)CC1)N1CCN(Cc2ccc3c(c2)OCO3)CC1`, the B-score entry was “inactive”.
Take `CO/N=C(/CS(=O)(=O)c1ccc(Br)cc1)c1ccc(OC)cc1`: the B-score result was “inactive”.
To `Cn1cccc1C(=O)NNC(=O)COc1ccc(Br)cc1` belongs -5.34 (active); to `Cc1ccccc1N1CC(C(=O)Nc2ccc(S(=O)(=O)N3CCCC3)cc2)CC1=O` (stereo not drawn), “inactive”; to `S=C(NCc1ccco1)Nc1ccc2c(c1)OCCO2`, “inactive”.
In the case of `CCCCN(C(=O)CCNC(=O)NC12CC3CC(CC(C3)C1)C2)c1c(N)n(CCCC)c(=O)[nH]c1=O` it was “inactive”; in that of `CCOC(=O)C1CCN(C(=O)COC(=O)C2CCN(S(=O)(=O)c3ccc4c(c3)OCCO4)CC2)CC1`, “inactive”.
Turning to `CCc1nnc(NC(=O)c2cccc(S(=O)(=O)N(C)c3ccc(OC)cc3)c2)s1`, the B-score result was “inactive”.
In the case of `CC(Oc1ccccc1F)C(=O)NN` (stereo not drawn) it was “inactive”; in that of `CCOC(=O)c1cc(NC(=O)SCC(=O)O)c(C)nc1C`, “inactive”; in that of `Cc1cc(C)cc(NC(=S)NCc2ccc(F)cc2)c1`, “inactive”.
In the case of `COc1cc2c(cc1OC)C(Nc1ccc(S(N)(=O)=O)cc1)=NC(C)(C)C2`, the B-score entry was “inactive”.
As for `CCOc1ccc(NC(=O)COc2ccc(C(=O)N3CCC(C(N)=O)CC3)cc2OC)cc1`, the B-score was -8.23 (active).
In the case of `Cc1cc(=O)oc2cc(NC(=O)C(C)Oc3ccccc3)ccc12` (stereo not drawn), the B-score entry was “inactive”.
